In PubChem BioAssay (EPA / NIEHS):
Where “and” joins values, the source holds several entries; their conditions need not be identical. Identical values can stand only once. Results filed as inconclusive are left out. The source holds several records for some structures; these can differ, active in one and inactive in another. Calls of active or inactive are those of the source. How the source made its calls, unless noted: active means hit-call score of the fitted dose curve at least 0.9, where 1 is the maximum; inactive means score below 0.9.

How the values were obtained:
[1] = BSK_4H_Eotaxin3: BioMAP Diversity Plus: 4H Assay for Eotaxin 3 Biomarker Activity (AID 2283000); conditions: primary human endothelial cells (HUVEC); actives raise or lower the signal
In short: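 HUVEC, 24 h post-dose, ELISA for Eotaxin-3/CCL26. Gain or loss of signal fitted bidirectionally vs DMSO baseline.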

[2] = target: human Peroxisome Proliferator-activated Receptor alpha (PPARa), PPARA (gene 5465) (UniProt Q07869); assay: ATG_PPARa_TRANS: Attagene TRANS-FACTORIAL HepG2 Assay for human Peroxisome Proliferator-activated Receptor alpha (PPARa) (AID 2283001; active means hit-call score of the fitted dose curve at least 0.9, where 1 is the maximum;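 on AC50: potency for gain of reporter signal over DMSO so agonist or activator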)
Chain of human Peroxisome Proliferator-activated Receptor alpha (PPARa), PPARA (gene 5465) (Q07869 whole entry, looked up): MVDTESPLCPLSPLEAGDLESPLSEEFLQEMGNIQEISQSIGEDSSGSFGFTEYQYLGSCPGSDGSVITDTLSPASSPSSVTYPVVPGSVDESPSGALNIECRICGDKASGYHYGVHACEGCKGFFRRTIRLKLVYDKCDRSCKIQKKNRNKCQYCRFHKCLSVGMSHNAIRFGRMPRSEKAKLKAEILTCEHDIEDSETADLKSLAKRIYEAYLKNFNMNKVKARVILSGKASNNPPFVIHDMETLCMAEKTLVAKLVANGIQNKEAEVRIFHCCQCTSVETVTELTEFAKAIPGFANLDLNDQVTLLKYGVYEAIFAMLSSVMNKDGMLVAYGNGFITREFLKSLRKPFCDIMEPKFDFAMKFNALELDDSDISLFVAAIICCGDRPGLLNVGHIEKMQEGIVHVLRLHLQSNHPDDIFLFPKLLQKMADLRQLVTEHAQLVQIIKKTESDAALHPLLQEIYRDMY
In short: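 HepG2, transient MRTU transfection, 24 h treatment. RT-PCR → FAM labelling → capillary electrophoresis. Fit vs DMSO, positive direction.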

[3] = BSK_3C_Proliferation: Cell Proliferation Assessment in the BioMAP Diversity Plus: 3C Assay (AID 2283006); conditions: primary human endothelial cells (HUVEC);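 on AC50: potency may reflect either rise or fall in cell number versus DMSO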
In short: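 Cells (human umbilical vein endothelial, sub-confluent) receive test chemical; after 48 h they are fixed in 10% trichloroacetic acid, stained with 0.1% SRB and read at 560 nm. Activity is referenced to DMSO, fitting increases and decreases.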

[4] = target: Peroxisome proliferator-activated receptor gamma (Homo sapiens) (UniProt P37231); assay: ATG_PPARg_TRANS: Attagene TRANS-FACTORIAL HepG2 Assay for human Peroxisome Proliferator-activated Receptor-gamma (PPARg) (AID 2283007; active means hit-call score of the fitted dose curve at least 0.9, where 1 is the maximum)
Chain of Peroxisome proliferator-activated receptor gamma (Homo sapiens) (P37231 whole entry, looked up, the tested form may be a part): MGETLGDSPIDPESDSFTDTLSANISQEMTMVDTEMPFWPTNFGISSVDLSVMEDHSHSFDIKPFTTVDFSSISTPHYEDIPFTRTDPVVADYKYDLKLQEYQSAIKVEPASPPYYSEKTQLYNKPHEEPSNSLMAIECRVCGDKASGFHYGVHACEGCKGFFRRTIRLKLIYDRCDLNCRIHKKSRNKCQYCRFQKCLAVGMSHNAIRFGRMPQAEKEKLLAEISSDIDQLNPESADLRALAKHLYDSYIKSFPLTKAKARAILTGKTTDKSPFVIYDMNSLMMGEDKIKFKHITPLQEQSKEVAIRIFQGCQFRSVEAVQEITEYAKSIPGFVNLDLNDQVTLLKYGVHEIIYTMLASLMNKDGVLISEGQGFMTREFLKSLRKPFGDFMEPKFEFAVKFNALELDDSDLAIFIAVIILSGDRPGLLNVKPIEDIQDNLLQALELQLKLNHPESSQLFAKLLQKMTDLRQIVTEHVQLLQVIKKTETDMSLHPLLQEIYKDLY
In short: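 Liver-derived HepG2 cells expressing an exogenous NR-Gal4 chimera alongside GAL4-UAS reporter genes; 24 h exposure. Fluorescence of reporter RT-PCR products, separated by capillary electrophoresis, gives mRNA induction relative to DMSO.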

[5] = target: human Retinoic Acid Receptor gamma (RARg), RARG (gene 5916) (UniProt P13631); assay: ATG_RARg_TRANS: Attagene TRANS-FACTORIAL HepG2 Assay for human Retinoic Acid Receptor gamma (RARg) (AID 2283009; active means hit-call score of the fitted dose curve at least 0.9, where 1 is the maximum)
Chain of human Retinoic Acid Receptor gamma (RARg), RARG (gene 5916) (P13631 whole entry, looked up, the tested form may be a part): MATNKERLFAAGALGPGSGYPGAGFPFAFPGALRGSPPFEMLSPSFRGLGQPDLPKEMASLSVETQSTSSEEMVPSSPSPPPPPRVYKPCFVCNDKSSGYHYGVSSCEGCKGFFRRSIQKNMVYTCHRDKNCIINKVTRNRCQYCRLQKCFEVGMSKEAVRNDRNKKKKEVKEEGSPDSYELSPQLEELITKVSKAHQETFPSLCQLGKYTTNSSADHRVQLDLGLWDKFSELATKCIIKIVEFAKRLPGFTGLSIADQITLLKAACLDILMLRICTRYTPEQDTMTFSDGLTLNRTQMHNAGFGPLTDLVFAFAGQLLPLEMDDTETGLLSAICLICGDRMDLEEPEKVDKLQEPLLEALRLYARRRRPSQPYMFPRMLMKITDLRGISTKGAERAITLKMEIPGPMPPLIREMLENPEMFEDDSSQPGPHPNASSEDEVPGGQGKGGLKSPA
In short: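 TRANS format measured activity of exogenous NR-GAL4 fusion (RARg) in transfected HepG2 liver cells after 24 h dosing. Induced reporter RNA was detected by RT-PCR/capillary electrophoresis fluorescence, analysed in the positive direction against DMSO.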

[6] = target: Retinoic acid receptor RXR-alpha (Homo sapiens) (UniProt P19793); assay: ATG_RXRa_TRANS: Attagene TRANS-FACTORIAL HepG2 Assay for human Retinoid X Receptor alpha (RXRa) (AID 2283012; active means hit-call score of the fitted dose curve at least 0.9, where 1 is the maximum)
Chain of Retinoic acid receptor RXR-alpha (Homo sapiens) (P19793 whole entry, looked up, the tested form may be a part): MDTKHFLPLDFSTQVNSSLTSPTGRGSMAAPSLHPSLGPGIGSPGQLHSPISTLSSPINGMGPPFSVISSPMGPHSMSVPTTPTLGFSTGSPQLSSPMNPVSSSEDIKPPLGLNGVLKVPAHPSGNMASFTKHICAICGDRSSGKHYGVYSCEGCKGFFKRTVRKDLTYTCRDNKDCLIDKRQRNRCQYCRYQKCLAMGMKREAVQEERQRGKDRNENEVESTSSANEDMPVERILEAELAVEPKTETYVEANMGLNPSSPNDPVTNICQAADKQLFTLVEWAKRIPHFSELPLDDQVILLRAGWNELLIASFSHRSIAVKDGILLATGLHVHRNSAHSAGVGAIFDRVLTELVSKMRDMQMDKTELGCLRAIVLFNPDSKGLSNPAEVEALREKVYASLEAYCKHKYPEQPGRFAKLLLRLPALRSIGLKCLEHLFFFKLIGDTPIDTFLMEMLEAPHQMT
In short: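 Measures exogenous chimeric NR-GAL4 activity in transfected HepG2 liver cells after 24 h of dosing. Induced reporter mRNA was detected by RT-PCR with capillary electrophoresis, and gain of signal was analysed against DMSO.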

[7] = target: human Retinoid X Receptor beta (RXRb), RXRB (gene 6257) (UniProt P28702); assay: ATG_RXRb_TRANS: Attagene TRANS-FACTORIAL HepG2 Assay for human Retinoid X Receptor beta (RXRb) (AID 2283013; active means hit-call score of the fitted dose curve at least 0.9, where 1 is the maximum)
Chain of human Retinoid X Receptor beta (RXRb), RXRB (gene 6257) (P28702 whole entry, looked up, the tested form may be a part): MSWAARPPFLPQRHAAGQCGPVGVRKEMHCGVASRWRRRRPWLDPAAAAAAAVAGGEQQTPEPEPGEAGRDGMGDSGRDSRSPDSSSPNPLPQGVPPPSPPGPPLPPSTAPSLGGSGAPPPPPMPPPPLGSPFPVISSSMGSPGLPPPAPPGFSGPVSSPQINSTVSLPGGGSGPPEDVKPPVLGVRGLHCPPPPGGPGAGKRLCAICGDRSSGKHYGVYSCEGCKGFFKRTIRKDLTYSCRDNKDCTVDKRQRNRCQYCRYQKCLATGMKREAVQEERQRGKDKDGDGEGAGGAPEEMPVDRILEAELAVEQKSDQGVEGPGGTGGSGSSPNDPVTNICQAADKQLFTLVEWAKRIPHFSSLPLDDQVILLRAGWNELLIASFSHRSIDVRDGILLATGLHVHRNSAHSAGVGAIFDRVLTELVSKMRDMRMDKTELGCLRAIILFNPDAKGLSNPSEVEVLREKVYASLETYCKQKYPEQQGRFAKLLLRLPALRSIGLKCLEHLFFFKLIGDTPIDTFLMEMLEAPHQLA
In short: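 Chimeric receptor-Gal4 activity was assessed in transiently transfected human HepG2 cells after 24 h exposure. Transcripts from GAL4-UAS reporters were quantified by fluorescent RT-PCR and capillary electrophoresis, with DMSO as negative control and baseline.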

[8] = read-out: E-selectin (Homo sapiens) (UniProt P16581); assay: BSK_3C_Eselectin: BioMAP Diversity Plus: 3C Assay for Eselectin Biomarker Activity (AID 2283015); conditions: primary human endothelial cells (HUVEC); actives raise or lower the signal
In short: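 Primary human umbilical vein endothelial cells (3C system) were dosed with chemical and cell-surface E-selectin measured by ELISA 24 h later. Bidirectional curve fitting used DMSO as negative control and baseline.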

[9] = read-out: Interleukin-1 alpha (IL1a), IL1A (gene 3552); assay: BSK_BE3C_IL1a: BioMAP Diversity Plus: BE3C Assay for Interleukin-1 alpha (IL1a) Biomarker Activity (AID 2283016); conditions: primary human bronchial epithelial cells; actives raise or lower the signal
In short: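 Signal from IL-1a ELISA, taken 24 h after chemical dosing of human bronchial epithelial cells, is compared with DMSO as baseline using bidirectional curve fitting.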

[10] = read-out: Monocyte Chemoattractant Protein-1 (MCP1), CCL2 (gene 6347); assay: BSK_3C_MCP1: BioMAP Diversity Plus: 3C Assay for Monocyte Chemoattractant Protein-1 (MCP1) Biomarker Activity (AID 2283017); conditions: primary human endothelial cells (HUVEC); actives raise or lower the signal
In short: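 Primary human umbilical vein endothelial cells (3C system) were exposed to test chemical for 24 h, after which MCP-1 was quantified by ELISA. Activity was fitted bidirectionally against DMSO as negative control and baseline.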

[11] = read-out: Human Leukocyte Antigen - DR isotype (HLADR), HLA-DRA (gene 3122); assay: BSK_3C_HLADR: BioMAP Diversity Plus: 3C Assay for Human Leukocyte Antigen - DR isotype (HLADR) Biomarker Activity (AID 2283019); conditions: primary human endothelial cells (HUVEC); actives raise or lower the signal
In short: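 Primary human umbilical vein endothelial cells (3C system) were dosed with compound and cell-surface HLA-DR was quantified by ELISA at 24 h. Activity was fitted bidirectionally against DMSO as negative control and baseline.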

[12] = read-out: Intercellular Adhesion Molecule 1 (ICAM1), ICAM1 (gene 3383); assay: BSK_3C_ICAM1: BioMAP Diversity Plus: 3C Assay for Intercellular Adhesion Molecule 1 (ICAM1) Biomarker Activity (AID 2283003); conditions: primary human endothelial cells (HUVEC); actives raise or lower the signal
In short: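 Chemicals are dosed onto primary human umbilical vein endothelium (3C system). After 24 h, ICAM-1 is measured by ELISA, and responses are fitted bidirectionally relative to DMSO.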

[13] = target: Nuclear receptor subfamily 1 group I member 2 (Homo sapiens) (UniProt O75469); assay: ATG_PXR_TRANS: Attagene TRANS-FACTORIAL HepG2 Assay for human Pregnane X Receptor (PXR) (AID 2283008; active means hit-call score of the fitted dose curve at least 0.9, where 1 is the maximum)
Chain of Nuclear receptor subfamily 1 group I member 2 (Homo sapiens) (O75469 whole entry, looked up, the tested form may be a part): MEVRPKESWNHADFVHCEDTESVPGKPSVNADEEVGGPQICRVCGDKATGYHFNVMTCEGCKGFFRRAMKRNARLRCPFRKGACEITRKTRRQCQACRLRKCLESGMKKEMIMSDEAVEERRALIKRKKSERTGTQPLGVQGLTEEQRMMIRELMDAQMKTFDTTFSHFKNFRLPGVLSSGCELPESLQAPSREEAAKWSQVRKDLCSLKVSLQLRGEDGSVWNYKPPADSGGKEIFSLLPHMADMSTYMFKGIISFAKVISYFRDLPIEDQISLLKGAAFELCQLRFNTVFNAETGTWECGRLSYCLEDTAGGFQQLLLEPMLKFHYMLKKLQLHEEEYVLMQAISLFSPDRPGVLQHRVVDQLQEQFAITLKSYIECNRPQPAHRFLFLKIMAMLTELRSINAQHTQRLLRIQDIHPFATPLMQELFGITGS
In short: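 Transient HepG2 transfectants carrying multiplexed reporter transcription units; PXR activity read through a Gal4 chimera. 24 h exposure. RT-PCR/CE fluorescence; upward curve fit referenced to DMSO.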

[14] = target: human Peroxisome Proliferator-activated Receptor delta (PPARd), PPARD (gene 5467) (UniProt Q03181); assay: ATG_PPARd_TRANS: Attagene TRANS-FACTORIAL HepG2 Assay for human Peroxisome Proliferator-activated Receptor delta (PPARd) (AID 2283002; active means hit-call score of the fitted dose curve at least 0.9, where 1 is the maximum)
Chain of human Peroxisome Proliferator-activated Receptor delta (PPARd), PPARD (gene 5467) (Q03181 whole entry, looked up, the tested form may be a part): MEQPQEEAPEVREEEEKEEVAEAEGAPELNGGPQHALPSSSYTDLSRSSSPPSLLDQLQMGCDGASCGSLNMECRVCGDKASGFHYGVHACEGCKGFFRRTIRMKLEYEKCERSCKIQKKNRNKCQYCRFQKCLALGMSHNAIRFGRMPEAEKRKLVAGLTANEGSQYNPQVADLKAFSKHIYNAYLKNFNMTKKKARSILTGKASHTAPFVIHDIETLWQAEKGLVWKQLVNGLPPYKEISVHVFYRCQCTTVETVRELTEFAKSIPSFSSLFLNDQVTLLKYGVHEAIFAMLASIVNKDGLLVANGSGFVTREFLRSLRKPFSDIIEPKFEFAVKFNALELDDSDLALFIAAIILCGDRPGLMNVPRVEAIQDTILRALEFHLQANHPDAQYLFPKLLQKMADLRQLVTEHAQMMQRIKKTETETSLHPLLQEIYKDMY
In short: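 HepG2 cells transiently transfected with GAL4-UAS multiplexed reporter units driven by exogenous chimeric NR-GAL4 proteins; 24 h compound exposure. Reporter mRNA measured by RT-PCR, 6-FAM primer extension, HpaI digestion and capillary electrophoresis; gain of signal fitted relative to DMSO.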

[15] = target: human Thyroid Receptor alpha (THRa1), THRA (gene 7067) (UniProt P10827); assay: ATG_THRa1_TRANS: Attagene TRANS-FACTORIAL HepG2 Assay for human Thyroid Receptor alpha (THRa1) (AID 2283014; active means hit-call score of the fitted dose curve at least 0.9, where 1 is the maximum)
In short: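 HepG2 cells transiently transfected with multiplexed GAL4-UAS reporter units for exogenous chimeric THRa1-Gal4; reporter mRNA measured 24 h after dosing by RT-PCR, 6-FAM labelling, HpaI digestion and capillary electrophoresis. Gain-of-signal fitted versus DMSO baseline.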

[16] = read-out: Monocyte Chemoattractant Protein-1 (MCP1), CCL2 (gene 6347); assay: BSK_4H_MCP1: BioMAP Diversity Plus: 4H Assay for Monocyte Chemoattractant Protein-1 (MCP1) Biomarker Activity (AID 2283018); conditions: primary human endothelial cells (HUVEC); actives raise or lower the signal
In short: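 Endothelial cells from umbilical vein were treated with test chemical, then after 24 h MCP-1 levels were quantified by ELISA; endpoint values came from bidirectional fitting with DMSO as baseline of activity.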

[17] = target: human RAR-related Orphan Receptor gamma (RORg), RORC (gene 6097) (UniProt P51449); assay: ATG_RORg_TRANS: Attagene TRANS-FACTORIAL HepG2 Assay for human RAR-related Orphan Receptor gamma (RORg) (AID 2283011; active means hit-call score of the fitted dose curve at least 0.9, where 1 is the maximum)
In short: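 Readout: reporter transcript induction (RT-PCR, fluorescent primer extension, capillary electrophoresis) after 24 h compound exposure of transiently transfected HepG2 cells carrying a RORg-Gal4 chimera and GAL4-UAS reporters; DMSO served as baseline, with increasing signal fitted.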

[18] = target: Retinoic acid receptor alpha (Homo sapiens) (UniProt P10276); assay: ATG_RARa_TRANS: Attagene TRANS-FACTORIAL HepG2 Assay for human Retinoic Acid Receptor alpha (RARa) (AID 2283005; active means hit-call score of the fitted dose curve at least 0.9, where 1 is the maximum)
Chain of Retinoic acid receptor alpha (Homo sapiens) (P10276 whole entry, looked up, the tested form may be a part): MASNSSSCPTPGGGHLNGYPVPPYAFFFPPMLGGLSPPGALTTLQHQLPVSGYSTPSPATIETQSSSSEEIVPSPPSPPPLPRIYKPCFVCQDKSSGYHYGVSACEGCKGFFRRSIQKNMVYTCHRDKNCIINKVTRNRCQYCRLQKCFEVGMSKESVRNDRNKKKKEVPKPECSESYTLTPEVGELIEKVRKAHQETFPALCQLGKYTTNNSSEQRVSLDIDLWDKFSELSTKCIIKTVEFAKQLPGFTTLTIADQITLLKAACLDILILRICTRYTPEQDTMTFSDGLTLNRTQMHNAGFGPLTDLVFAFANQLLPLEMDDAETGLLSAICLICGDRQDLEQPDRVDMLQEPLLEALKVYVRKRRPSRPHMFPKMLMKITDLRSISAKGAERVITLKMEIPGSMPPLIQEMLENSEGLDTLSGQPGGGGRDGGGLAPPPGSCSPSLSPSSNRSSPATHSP
In short: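 HepG2 transiently transfected with multiplex GAL4-UAS reporter units including a human RARa–GAL4 chimera; 24 h compound exposure. Reporter mRNA quantified by RT-PCR, 6-FAM labeling and capillary electrophoresis; gain of signal versus DMSO.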

[19] = target: human RAR-related Orphan Receptor beta (RORb), RORB (gene 6096) (UniProt Q92753); assay: ATG_RORb_TRANS: Attagene TRANS-FACTORIAL HepG2 Assay for human RAR-related Orphan Receptor beta (RORb) (AID 2283010; active means hit-call score of the fitted dose curve at least 0.9, where 1 is the maximum)
Chain of human RAR-related Orphan Receptor beta (RORb), RORB (gene 6096) (Q92753 whole entry, looked up, the tested form may be a part): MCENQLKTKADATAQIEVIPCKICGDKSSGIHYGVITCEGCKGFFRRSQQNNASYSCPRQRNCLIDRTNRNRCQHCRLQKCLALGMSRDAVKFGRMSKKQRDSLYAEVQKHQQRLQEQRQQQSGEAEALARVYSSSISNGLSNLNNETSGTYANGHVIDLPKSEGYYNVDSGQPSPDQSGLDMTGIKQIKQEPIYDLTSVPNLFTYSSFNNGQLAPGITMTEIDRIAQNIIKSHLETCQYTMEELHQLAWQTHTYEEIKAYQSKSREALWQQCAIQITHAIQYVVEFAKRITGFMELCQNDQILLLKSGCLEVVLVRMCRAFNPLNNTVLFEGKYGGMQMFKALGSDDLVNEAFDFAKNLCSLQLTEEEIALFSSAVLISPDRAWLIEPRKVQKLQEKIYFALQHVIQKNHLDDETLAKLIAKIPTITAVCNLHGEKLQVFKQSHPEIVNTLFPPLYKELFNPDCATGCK
In short: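 Transfect HepG2 with multiple GAL4-UAS reporter transcription units; dose chemicals for 24 h; isolate RNA, reverse-transcribe and PCR-amplify reporter sequences; label, digest and resolve fragments by capillary electrophoresis; fit increases relative to DMSO.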

[20] = target: human Retinoic Acid Receptor beta (RARb), RARB (gene 5915) (UniProt P10826); assay: ATG_RARb_TRANS: Attagene TRANS-FACTORIAL HepG2 Assay for human Retinoic Acid Receptor beta (AID 2283004; active means hit-call score of the fitted dose curve at least 0.9, where 1 is the maximum)
In short: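 HepG2 cells transiently transfected with multiplexed GAL4-UAS reporter units expressing chimeric NR–Gal4 fusions; 24 h compound exposure. Reporter mRNA quantified by RT-PCR, 6-FAM labelling, HpaI digestion and capillary electrophoresis; gain-of-signal fitted against DMSO baseline.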

Measured: AC50

Chain of E-selectin (Homo sapiens) (P16581 whole entry, looked up): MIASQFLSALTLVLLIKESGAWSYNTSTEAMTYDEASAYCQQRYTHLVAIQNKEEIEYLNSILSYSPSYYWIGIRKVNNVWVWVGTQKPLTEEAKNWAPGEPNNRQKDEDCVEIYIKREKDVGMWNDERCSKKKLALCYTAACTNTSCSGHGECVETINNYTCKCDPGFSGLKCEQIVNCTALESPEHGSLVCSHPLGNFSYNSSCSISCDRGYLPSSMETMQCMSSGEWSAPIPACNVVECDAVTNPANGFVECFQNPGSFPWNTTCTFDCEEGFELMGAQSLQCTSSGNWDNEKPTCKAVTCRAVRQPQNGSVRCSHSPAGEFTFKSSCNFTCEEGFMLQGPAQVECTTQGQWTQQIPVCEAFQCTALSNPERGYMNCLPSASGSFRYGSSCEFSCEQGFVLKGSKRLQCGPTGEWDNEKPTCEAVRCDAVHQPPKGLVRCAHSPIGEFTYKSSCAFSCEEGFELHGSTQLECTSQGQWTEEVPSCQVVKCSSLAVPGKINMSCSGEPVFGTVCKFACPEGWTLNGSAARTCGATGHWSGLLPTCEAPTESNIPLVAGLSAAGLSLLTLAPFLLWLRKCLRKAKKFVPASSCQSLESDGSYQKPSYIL

O=C(Cl)c1c(Cl)c(Cl)c(C(=O)Cl)c(Cl)c1Cl
inactive: [1] | [2] | [3] | [4] | [5] | [6] | [8] | [9] | [10] | [11]
active: [7] 100 µM

CC(C)CCCCCOC(=O)CS
active: [4] 19.5 µM
inactive: [1] | [2] | [12] | [13] | [7] | [8] | [9] | [10] | [11]

Oc1ccccc1Cc1ccccc1O
active: [4] 61.1 µM | [10] 1.72 µM | [16] 4.2 µM and 10.9 µM
inactive: [1] | [2] | [14] | [13] | [5] | [7] | [15] | [8] | [9] | [10] | [11]

CC1(C)CC(O)CC(C)(C)N1[O]
active: [8] 0.0621 µM
inactive: [1] | [2] | [14] | [3] | [4] | [17] | [6] | [9] | [10] | [11]

CCCCCCOC(=O)CCCCC(=O)OCCCCCC
active: [7] 54.2 µM
not listed: [3] | [12] | [13] | [14] | [15] | [16] | [17] | [20]
inactive: all other assays above

CCOC(=O)/C=C\C(=O)OCC
active: [2] 49.6 µM | [4] 9.4 µM | [11] 32.5 µM
not listed: [7] | [12] | [14] | [15] | [16] | [17]
inactive: all other assays above

CC/C=C\C/C=C\C/C=C\CCCCCCCC(=O)OC
inactive: [6]
active: [1] 27.7 µM | [2] 30.4 µM | [14] 68 µM | [3] 7.69 µM | [4] 14.8 µM | [13] 31.3 µM | [7] 125 µM | [8] 19.2 µM | [9] 16.2 µM | [10] 31.7 µM | [11] 10.7 µM

C=CCCCCCCCCC=O
active: [4] 61.7 µM | [7] 105 µM
inactive: [1] | [2] | [3] | [13] | [19] | [6] | [8] | [9] | [10] | [11]

CC(Cl)COP(=O)(OCC(C)Cl)OCC(C)Cl (stereo unspecified)
not listed: [12] | [13] | [17] | [19] | [20]
inactive: all other assays above
